Experimental data taken from PubChem BioAssay (NCI).
About 79,000 compounds went through this panel and 15% of them were active in at least one assay; those are over-represented in the sample as a whole. Calls of active or inactive are those of the source. Cut-off read from the data, not from the text of the source: active = growth inhibition above about 70%; inactive = the rest.

Test: NCI Yeast Anticancer Drug Screen. Data for the rad50 strain (AID 155);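 note: 0% = growth of vehicle-only cultures of the same strain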
Settings: S. cerevisiae rad50 strain growth inhibition; at 5.0 µM (retest, dose inferred, filed as 0.5); hits give high values
Summary of the method: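 Vehicle-treated cultures provide the reference for the growth inhibition reported for compound-exposed, repair-deficient yeast.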

SMILES	growth inhibition
CCCCCCCCCCCCCCCC1=NCCN1C	14% (inactive)
C=CCNC(=O)c1ccccc1C(=O)O	2% (inactive)
O=C(Nc1ccc(Cl)cc1Cl)OC(Cn1cncn1)c1ccc(Cl)cc1Cl (stereo not given)	71% (active)
CC1=C(C)CC2C(=O)C(C(O)CC(C)C)=CC(=O)C2C1 (stereo not given)	-4% (inactive)
BrCc1ccccc1C[P+](c1ccccc1)(c1ccccc1)c1ccccc1	55% (inactive)
Cc1cn(C(C#N)=C(C#N)C#N)c2ccccc12	0% (inactive)
O=C1OCCCOC(=O)c2cc(ccc2O)OCC#CC#CCOc2ccc(O)c1c2	2% (inactive)
O=[N+]([O-])c1cc2ccc(O)cc2c2ccccc12	-1% (inactive)
COc1cc2c(oc(=O)c3cc(C)cc(OC)c32)c2c(C3OC(C)C(O)C(C)(O)C3O)ccc(O)c12 (stereo not given)	80% (active)
Oc1c(Cl)cc(Cl)c(Cc2c(Cl)cc(Cl)c(O)c2Cl)c1Cl	98% (active)
N#CI1OC(C(F)(F)F)(C(F)(F)F)c2ccccc21	72% (active)
c1ccc2c(c1)[nH]c1c[n+]3c(c[n+]12)[nH]c1ccccc13	7% (inactive)
CC1Cc2cc(O)c(O)cc2-c2cc(O)c(O)cc2CC1C (stereo not given)	-6% (inactive)
COc1ccc(C2c3cc4c(cc3OC(C)(O)C2C)OCO4)cc1 (stereo not given)	5% (inactive)
Cc1ccc(C2(O)CC(c3ccc([N+](=O)[O-])o3)=NN2C(=O)COc2ccc(Cl)cc2)cc1 (stereo not given)	46% (inactive)
CCO[Si](CC)(OCC)OCC	-3% (inactive)
C/C=C(/CCC1NCCC2c3ccccc3NC12)[Si](C)(C)C (stereo not given)	1% (inactive)
O=C(CBr)N1c2ccccc2Sc2ccc3ccccc3c21	93% (active)
CC(C)(C)CC(C)(C)N[P+](NC(C)(C)CC(C)(C)C)(NC(C)(C)CC(C)(C)C)NC(C)(C)CC(C)(C)C	89% (active)
COc1ccc(/C=C/c2ccnnc2)c(OC)c1OC	-7% (inactive)

SMILES	growth inhibition
O=Cc1cc(-c2ccccc2)n(-c2ccccc2)c1-c1ccccc1	18% (inactive)
CC(=O)Oc1ccc(/C=C/c2ccncc2)cc1	-164% (inactive)
OC(c1ccccc1)(c1ccccc1)c1ccc[cH-]1.OC(c1ccccc1)(c1ccccc1)c1ccc[cH-]1.[Fe+2]	3% (inactive)
O=C1C=CC(=O)N1c1ccc(Cl)cc1Br	49% (inactive)
Cc1c(N)nc(C2CC(=O)N2CC(N)C(N)=O)nc1C(=O)NC(C(=O)NC(C)C(O)C(C)C(=O)NC(C(=O)NCCc1nc(-c2nc(C(=O)NCCNCC(C)O)cs2)cs1)C(C)O)C(OC1OC(CO)C(O)C(O)C1OC1OC(CO)C(O)C(OC(N)=O)C1O)c1cnc[nH]1 (stereo not given)	94% (active)
CNC(=S)/N=c1/sc([N+](=O)[O-])c(C)n1C	-26% (inactive)
O=c1c2ccccc2ncn1Cc1ccccc1[N+](=O)[O-]	-2% (inactive)
Cc1nn(C(=O)c2ccncc2)c(C)c1N=Nc1ccccc1[N+](=O)[O-]	49% (inactive)
CCC[CH2][Ge]([CH2]CCC)([CH2]CCC)[O]C(=O)C(OC(C)=O)c1ccccc1 (stereo not given)	95% (active)
Nc1ccc2c(c1)[nH]c(=O)c1cc(Cl)c(Cl)cc12	87% (active)
CCCCCCCCCCCCSC1=C(N)C(=O)c2ccccc2C1=O	3% (inactive)
CCC(C)(C)c1ccc(OCCO)c([N+](=O)[O-])c1	10% (inactive)
C/C(=N/O)c1cccc(C(F)(F)F)c1	-150% (inactive)
CCCCCCN(S(=O)(=O)c1ccc([N+](=O)[O-])cc1)S(=O)(=O)c1ccc([N+](=O)[O-])cc1	23% (inactive)
N#CC1=C(N)OC(c2ccccc2)=C(C#N)C1c1ccccc1[N+](=O)[O-] (stereo not given)	5% (inactive)
COC1CCCCC1C(=O)C(C#N)C1CCCCC1C1CCCCC1 (stereo not given)	4% (inactive)
COCCOC1=C(Cl)C(=O)c2c(O)ccc(O)c2C1=O	97% (active)
NC(CSSCC(N)C(=O)Nc1ccc2ccccc2c1)C(=O)Nc1ccc2ccccc2c1 (stereo not given)	42% (inactive)
CSc1c(S(C)=O)c2ccccc2n1C (stereo not given)	20% (inactive)
CCCCCCCCCCCCCCCCNCCCCCCCC(=O)O	-1% (inactive)
